About 2,100 (2.2%) of roughly 94,000 compounds were called active. The list comes from a sample in which actives are over-represented; it also holds similar structures and randomly drawn compounds. Unmarked numbers belong to inactive results. Cut-off read from the data, not from the text of the source: active = activity change below about -80%; inconclusive = no clear call, values can overlap the other calls; inactive = above that.
experiment: Dd2 malaria parasite growth inhibition – SYBR Green fluorescence, single dose replicates, primary screen (AID 1159554); settings: P. falciparum Dd2 growth, 72 h, at 10 µM, hits give low values

**Q.** With `CCC(=O)Nc1ccc2c(c1)C(=O)N(C)C[C@H](OC)[C@H](C)CN(Cc1ccccc1F)[C@H](C)CO2` as the compound, how does the activity change read?
**A.** -27.5%

**Q.** For `COc1ccc(S(=O)(=O)N(C)C[C@H]2Oc3c(NC(=O)CCCCCC(=O)Nc4ccccc4N)cccc3C(=O)N([C@H](C)CO)C[C@H]2C)cc1`, which activity change is on record?
**A.** -89.5% (active)

**Q.** Which activity change does the source give for `C/C=C/c1ccc([C@@H]2[C@H](CO)N(CC3CCCC3)C23CN(C(=O)CC2CC2)C3)cc1` here?
**A.** -85% (active)

**Q.** With `C[C@@H]1CCCCO[C@H](CN(C)C(=O)Nc2cccc3ccccc23)[C@H](C)CN([C@@H](C)CO)C(=O)c2cc(NC(=O)CCCN(C)C)ccc2O1` as the compound, how does the activity change read?
**A.** 0.619%

**Q.** For `CO[C@H]1CN(C)C(=O)c2cc(NC(=O)Nc3ccc4c(c3)OCO4)ccc2OC[C@@H](C)NC[C@@H]1C`, which activity change is on record?
**A.** -43.8%

**Q.** Which activity change does the source give for `COc1ccc(NC(=O)Nc2ccc3c(c2)[C@H]2C[C@H](CC(=O)NC4CCCC4)O[C@@H](CO)[C@H]2O3)cc1` here?
**A.** 4.95%

**Q.** Which activity change does the source give for `Cc1ccc(-c2ccc3c(c2)O[C@@H](CN(C)C(=O)NC(C)C)[C@@H](C)CN([C@H](C)CO)S3(=O)=O)cc1` here?
**A.** -34.3%

**Q.** Which activity change does the source give for `CCCNC(=O)N1CC2(CCN(Cc3ccc(F)cc3)CC2)c2c([nH]c3cc(OC)ccc23)[C@@H]1CO` here?
**A.** -77.7%

**Q.** Which activity change does the source give for `C/C=C/c1ccccc1[C@@H]1[C@@H](CO)N(S(=O)(=O)c2cccc(F)c2)[C@H]1C#N` here?
**A.** -88% (active)

**Q.** With `C/C=C/c1cnc2c(c1)C(=O)N([C@@H](C)CO)C[C@H](C)[C@H](CN(C)C(=O)CN1CCOCC1)O2` as the compound, how does the activity change read?
**A.** -2.24%

**Q.** With `COc1ccc2c3c([nH]c2c1)[C@@H](CO)N(C(=O)CC1CC1)CC31CCN(Cc2cccnc2)CC1` as the compound, how does the activity change read?
**A.** -7.62%

**Q.** For `C[C@@H]1CCCCO[C@@H](CN(C)S(=O)(=O)c2ccc(Cl)cc2)[C@H](C)CN([C@@H](C)CO)C(=O)c2cc(NC(=O)Cc3ccccc3)ccc2O1`, which activity change is on record?
**A.** -69%

**Q.** For `CO[C@H]1CN(C)C(=O)c2cc(NC(=O)c3ccc4c(c3)OCO4)ccc2OC[C@@H](C)N(CCC(F)(F)F)C[C@H]1C`, which activity change is on record?
**A.** -12.7%

**Q.** For `Cc1ccc(S(=O)(=O)Nc2ccc3c(c2)C(=O)N([C@H](C)CO)C[C@H](C)[C@@H](CN(C)Cc2ccccc2)OCCCC[C@H](C)O3)cc1`, which activity change is on record?
**A.** 30%

**Q.** For `CNC[C@@H]1OCCCC[C@H](C)Oc2ccc(NC(=O)Nc3ccccc3)cc2C(=O)N([C@H](C)CO)C[C@H]1C`, which activity change is on record?
**A.** 31%

**Q.** With `C[C@@H]1CN([C@@H](C)CO)C(=O)c2cccc(NC(=O)c3ccc(-c4nccs4)cc3)c2O[C@H]1CN(C)Cc1ccc(Cl)c(Cl)c1` as the compound, how does the activity change read?
**A.** -90.3% (active)

**Q.** Which activity change does the source give for `C[C@H]1CN([C@@H](C)CO)C(=O)c2cccc(NC(=O)Nc3ccccc3)c2O[C@H]1CN(C)Cc1ccc(Oc2ccccc2)cc1` here?
**A.** -12%

**Q.** For `O=C(C[C@@H]1CC[C@@H]2[C@H](COC[C@@H](O)CN2C(=O)c2ccccc2F)O1)N1CCOCC1`, which activity change is on record?
**A.** 11.8%

**Q.** For `COC(=O)C[C@H]1CC[C@H](NC(=O)Nc2ccc(C(F)(F)F)cc2)[C@H](CO)O1`, which activity change is on record?
**A.** 21.3%

**Q.** For `O=C(c1cccc(F)c1)N1C[C@H]2[C@@H](c3ccccc31)[C@@H](CO)N2C(=O)Cc1ccccc1`, which activity change is on record?
**A.** 0.269%

**Q.** With `CN1c2ccc(Br)cc2[C@@H]2[C@@H](CCN2C(=O)C2CCCCC2)[C@H]1CO` as the compound, how does the activity change read?
**A.** 11.1%

**Q.** With `COc1ccc(-c2ccc([C@@H]3[C@H](CN(C)S(C)(=O)=O)N[C@@H]3CO)cc2)cc1` as the compound, how does the activity change read?
**A.** -61.4%

**Q.** For `C[C@@H]1CN([C@H](C)CO)C(=O)c2c(c3ccccc3n2C)-c2ccccc2CO[C@H]1CN(C)S(=O)(=O)c1ccccc1F`, which activity change is on record?
**A.** -58.8%

**Q.** Which activity change does the source give for `C/C=C/c1ccccc1[C@H]1[C@@H](C#N)N(c2nc(CC)cs2)[C@@H]1CO` here?
**A.** -82.9% (active)

**Q.** With `CO[C@H]1CN(C)C(=O)c2cc(NS(=O)(=O)c3ccccc3)ccc2OC[C@@H](C)N(Cc2nccs2)C[C@@H]1C` as the compound, how does the activity change read?
**A.** -8.31%

**Q.** With `CCCC#Cc1cnc2c(c1)C(=O)N([C@@H](C)CO)C[C@@H](C)[C@@H](CN(C)C(=O)c1ccccc1)O2` as the compound, how does the activity change read?
**A.** -15.9%

**Q.** With `C[C@@H]1CN([C@@H](C)CO)C(=O)c2cccc(NC(=O)Nc3cccc4ccccc34)c2O[C@H]1CN(C)S(=O)(=O)c1ccccc1` as the compound, how does the activity change read?
**A.** -19.1%

**Q.** For `COc1ccc(S(=O)(=O)Nc2ccc3c(c2)CC(=O)N([C@@H](C)CO)C[C@H](C)[C@@H](CN(C)Cc2ccc(C(=O)O)cc2)O3)cc1`, which activity change is on record?
**A.** 22.3%

**Q.** For `CC(=O)N1Cc2cc(C(=O)NCc3cc(F)cc(F)c3)nc(-c3cccc(C4=CCCC4)c3)c2[C@@H]1CCO`, which activity change is on record?
**A.** -66.6%

**Q.** Which activity change does the source give for `CN(C)CC#Cc1ccc([C@@H]2[C@H](CO)N3CCCCN(C(=O)NC4CCCC4)C[C@@H]23)cc1` here?
**A.** 2.92%

**Q.** For `COc1ccc2c3c([nH]c2c1)[C@@H](CO)N(C(C)=O)CC31CCN(Cc2ccccc2Cl)CC1`, which activity change is on record?
**A.** -38.2%

**Q.** Which activity change does the source give for `COc1ccc(-c2ccc([C@@H]3[C@@H](C#N)N(C(=O)C4CCCCC4)[C@H]3CO)cc2)cc1` here?
**A.** -30.1%

**Q.** Which activity change does the source give for `Cc1ccc(S(=O)(=O)Nc2ccc3c(c2)C(=O)N([C@H](C)CO)C[C@H](C)[C@H](CN(C)Cc2ccc(C(=O)Nc4ccccc4N)cc2)OCCCC[C@@H](C)O3)cc1` here?
**A.** -83.6% (active)

**Q.** With `C/C=C/c1ccc([C@@H]2[C@@H](CO)N(CC3CCCC3)C23CN(S(=O)(=O)CC)C3)cc1` as the compound, how does the activity change read?
**A.** -78.3%

**Q.** With `C[C@H](CO)N1C[C@H](C)[C@@H](CN(C)Cc2ccc3c(c2)OCO3)OCCCC[C@H](C)Oc2ccc(NC(=O)Nc3ccc(C(F)(F)F)cc3)cc2C1=O` as the compound, how does the activity change read?
**A.** -41.8%

**Q.** With `CNC[C@H]1OCCCC[C@@H](C)Oc2ccc(NC(=O)Nc3ccc(C(F)(F)F)cc3)cc2C(=O)N([C@H](C)CO)C[C@H]1C` as the compound, how does the activity change read?
**A.** -82.5% (active)

**Q.** For `Cc1ccc(S(=O)(=O)N(C)C[C@@H]2OCc3ccccc3-c3c(n(C)c4ccccc34)C(=O)N([C@@H](C)CO)C[C@@H]2C)cc1`, which activity change is on record?
**A.** -89.8% (active)

**Q.** Which activity change does the source give for `C[C@H](CO)N1C[C@H](C)[C@H](CN(C)S(C)(=O)=O)Oc2c(NC(=O)c3ccc(-c4nccs4)cc3)cccc2C1=O` here?
**A.** -3.36%

**Q.** For `CC(C)NC(=O)N(C)C[C@H]1OCc2ccccc2-c2c(n(C)c3ccccc23)C(=O)N([C@H](C)CO)C[C@@H]1C`, which activity change is on record?
**A.** 32.6%

**Q.** Which activity change does the source give for `CCCNC(=O)N1C[C@H]2[C@@H](c3ccccc31)[C@@H](CO)N2C(=O)NCCC` here?
**A.** -1.9%

Reference: PubChem BioAssay AID1159554 (Broad Institute, 2015)
